Results: the supplement of paper PMC10849652
The full data set covers some 7,900 targets. This sample favours those with a hit. About 0.6% of all pairs of compound and target were hits. Values without a mark were called inactive.

Legend:
Assay in all cases: log2 fold change, soluble protein after heating vs DMSO (PISA); higher = thermal stabilisation; K562 cells, 10 uM, 30 min; active = over 0.2 and 3.5 SD of the protein, either way, in both replicates (recomputed)
bafetinib = compound: Cc1ccc(NC(=O)c2ccc(CN3CC[C@H](N(C)C)C3)c(C(F)(F)F)c2)cc1Nc1nccc(-c2cncnc2)n1 [bafetinib]
Method in brief: (§1)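 K562 cells at 2×10^6 cells/mL were treated for 30 min with 10 μM compound, and aliquots were heated for 3 min over 48°C-58°C before pooling. Extraction used PBS with 0.5% NP-40 at 4°C, and soluble protein was the supernatant after 21,000xg for 90 min, measured by TMTpro 16plex LC-MS/MS with channel sums equalised. Thermal stability values, relative to control samples and from duplicates, are log2 fold changes.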

[1] = compound: Cc1cccc(CC(=O)N2CCc3c2ccc(-c2cn(C)c4ncnc(N)c24)c3F)n1
Method in brief: as §1

nilotinib = compound: Cc1cn(-c2cc(NC(=O)c3ccc(C)c(Nc4nccc(-c5cccnc5)n4)c3)cc(C(F)(F)F)c2)cn1 [nilotinib]
Method in brief: as §1

[2] = compound: Cc1nc(Nc2n[nH]c3c2CN(C(=O)N[C@H](CN(C)C)c2ccccc2)C3(C)C)c2sccc2n1
Method in brief: as §1

dasatinib = compound: Cc1nc(Nc2ncc(C(=O)Nc3c(C)cccc3Cl)s2)cc(N2CCN(CCO)CC2)n1 [dasatinib]
Method in brief: as §1

[3] = compound: Cc1ncc(-c2ccnc(Nc3ccc(S(C)(=O)=O)cc3)n2)n1C(C)C
Method in brief: as §1

[4] = compound: Cn1cc(-c2ccc3c(c2)CCN3C(=O)Cc2cccc(C(F)(F)F)c2)c2c(N)ncnc21
Method in brief: as §1

[5] = compound: Cn1cc(-c2ccc3nnc(C(F)(F)c4ccc5ncccc5c4)n3n2)cn1
Method in brief: as §1

tipifarnib = compound: Cn1cncc1[C@@](N)(c1ccc(Cl)cc1)c1ccc2c(c1)c(-c1cccc(Cl)c1)cc(=O)n2C [tipifarnib]
Method in brief: as §1

mubritinib = compound: FC(F)(F)c1ccc(/C=C/c2nc(COc3ccc(CCCCn4ccnn4)cc3)co2)cc1 [mubritinib]
Method in brief: as §1

[6] = compound: NC(=O)Nc1cc(-c2cccc(F)c2)sc1C(=O)N[C@H]1CCCNC1
Method in brief: as §1

[7] = compound: NC(=O)c1cnc(N[C@@H]2CCCC[C@@H]2N)nc1Nc1cccc(-n2nccn2)c1
Method in brief: as §1

[8] = compound: NC1(c2ccc(-c3nc4ccn5c(=O)[nH]nc5c4cc3-c3ccccc3)cc2)CCC1
Method in brief: as §1

[9] = compound: NCC(=O)Nc1ccc(-n2nc(C(F)(F)F)cc2-c2ccc3c(ccc4ccccc43)c2)cc1
Method in brief: as §1

entinostat = compound: Nc1ccccc1NC(=O)c1ccc(CNC(=O)OCc2cccnc2)cc1 [entinostat]
Method in brief: as §1

vorinostat = compound: O=C(CCCCCCC(=O)Nc1ccccc1)NO [vorinostat]
Method in brief: as §1

citarinostat = compound: O=C(CCCCCCNC(=O)c1cnc(N(c2ccccc2)c2ccccc2Cl)nc1)NO [citarinostat]
Method in brief: as §1

silmitasertib = compound: O=C(O)c1ccc2c(c1)nc(Nc1cccc(Cl)c1)c1ccncc12 [silmitasertib]
Method in brief: as §1

[10] = compound: O=C1NC(=O)C(c2cnc3ccccn23)=C1c1cn2c3c(cc(F)cc13)CN(C(=O)N1CCCCC1)CC2
Method in brief: as §1

[11] = compound: c1cc(OCCN2CCCCC2)cc(-c2n[nH]c3ccc(-c4nnc[nH]4)cc23)c1
Method in brief: as §1

Chain of UniProt Q14693 (Q14693 whole entry, looked up): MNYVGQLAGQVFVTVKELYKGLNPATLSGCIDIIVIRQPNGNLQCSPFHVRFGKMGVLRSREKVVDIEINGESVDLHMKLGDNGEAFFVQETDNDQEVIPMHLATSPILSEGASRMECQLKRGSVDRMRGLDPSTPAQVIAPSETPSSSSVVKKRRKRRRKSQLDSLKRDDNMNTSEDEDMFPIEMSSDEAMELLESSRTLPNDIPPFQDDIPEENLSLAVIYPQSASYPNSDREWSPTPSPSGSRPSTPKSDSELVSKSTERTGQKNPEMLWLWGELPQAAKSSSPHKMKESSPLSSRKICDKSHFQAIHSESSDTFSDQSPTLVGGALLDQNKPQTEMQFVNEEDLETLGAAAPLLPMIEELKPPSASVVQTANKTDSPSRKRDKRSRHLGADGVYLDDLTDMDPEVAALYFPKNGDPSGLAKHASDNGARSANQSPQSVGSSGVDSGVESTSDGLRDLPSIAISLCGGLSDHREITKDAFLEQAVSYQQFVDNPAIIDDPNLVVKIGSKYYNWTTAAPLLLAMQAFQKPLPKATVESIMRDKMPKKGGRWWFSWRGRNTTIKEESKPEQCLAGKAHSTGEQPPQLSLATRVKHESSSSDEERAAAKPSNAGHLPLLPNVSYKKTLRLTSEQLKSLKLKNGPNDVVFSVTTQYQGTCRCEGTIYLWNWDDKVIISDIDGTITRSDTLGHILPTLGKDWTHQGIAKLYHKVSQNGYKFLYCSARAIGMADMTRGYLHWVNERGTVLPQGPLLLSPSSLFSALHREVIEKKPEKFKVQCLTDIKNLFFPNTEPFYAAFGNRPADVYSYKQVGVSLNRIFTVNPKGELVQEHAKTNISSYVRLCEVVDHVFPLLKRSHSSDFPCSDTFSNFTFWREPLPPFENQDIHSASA
Chain of UniProt P01116 (P01116 whole entry, looked up): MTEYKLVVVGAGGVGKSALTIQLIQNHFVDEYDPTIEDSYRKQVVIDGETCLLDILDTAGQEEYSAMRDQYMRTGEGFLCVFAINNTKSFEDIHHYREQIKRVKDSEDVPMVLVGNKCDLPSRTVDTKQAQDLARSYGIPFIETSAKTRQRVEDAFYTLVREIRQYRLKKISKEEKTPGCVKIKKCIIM
Chain of UniProt O95819 (O95819 whole entry, looked up): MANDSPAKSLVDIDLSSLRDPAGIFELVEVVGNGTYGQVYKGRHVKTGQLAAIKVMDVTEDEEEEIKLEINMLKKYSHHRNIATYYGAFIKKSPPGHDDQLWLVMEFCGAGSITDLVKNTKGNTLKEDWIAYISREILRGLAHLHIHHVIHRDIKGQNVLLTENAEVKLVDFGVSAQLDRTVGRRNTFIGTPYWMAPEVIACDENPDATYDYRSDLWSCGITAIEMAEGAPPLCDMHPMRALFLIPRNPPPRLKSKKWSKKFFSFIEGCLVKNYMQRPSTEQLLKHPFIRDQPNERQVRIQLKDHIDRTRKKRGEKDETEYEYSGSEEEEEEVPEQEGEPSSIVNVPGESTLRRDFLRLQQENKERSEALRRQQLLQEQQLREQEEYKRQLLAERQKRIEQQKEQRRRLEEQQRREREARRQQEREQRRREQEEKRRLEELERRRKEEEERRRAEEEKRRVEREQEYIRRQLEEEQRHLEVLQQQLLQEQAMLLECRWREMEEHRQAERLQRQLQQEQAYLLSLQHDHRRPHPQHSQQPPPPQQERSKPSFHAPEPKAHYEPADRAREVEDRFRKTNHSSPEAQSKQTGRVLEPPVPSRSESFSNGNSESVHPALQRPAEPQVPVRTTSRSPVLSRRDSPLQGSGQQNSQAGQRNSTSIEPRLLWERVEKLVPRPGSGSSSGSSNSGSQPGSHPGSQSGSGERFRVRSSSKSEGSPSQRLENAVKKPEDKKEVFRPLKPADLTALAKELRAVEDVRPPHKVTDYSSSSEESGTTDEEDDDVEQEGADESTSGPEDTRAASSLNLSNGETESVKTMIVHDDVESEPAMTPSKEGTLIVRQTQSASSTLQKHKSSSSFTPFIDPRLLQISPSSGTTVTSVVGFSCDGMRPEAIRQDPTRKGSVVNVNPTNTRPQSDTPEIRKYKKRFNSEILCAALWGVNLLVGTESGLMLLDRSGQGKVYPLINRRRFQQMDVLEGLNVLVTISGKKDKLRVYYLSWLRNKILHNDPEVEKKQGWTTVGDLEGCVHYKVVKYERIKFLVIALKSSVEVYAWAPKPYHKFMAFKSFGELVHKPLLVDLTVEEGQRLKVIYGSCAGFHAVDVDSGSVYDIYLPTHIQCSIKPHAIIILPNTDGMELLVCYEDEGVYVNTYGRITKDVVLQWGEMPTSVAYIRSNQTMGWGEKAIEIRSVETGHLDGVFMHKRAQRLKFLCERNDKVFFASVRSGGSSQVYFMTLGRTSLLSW
Chain of UniProt O14733 (O14733 whole entry, looked up): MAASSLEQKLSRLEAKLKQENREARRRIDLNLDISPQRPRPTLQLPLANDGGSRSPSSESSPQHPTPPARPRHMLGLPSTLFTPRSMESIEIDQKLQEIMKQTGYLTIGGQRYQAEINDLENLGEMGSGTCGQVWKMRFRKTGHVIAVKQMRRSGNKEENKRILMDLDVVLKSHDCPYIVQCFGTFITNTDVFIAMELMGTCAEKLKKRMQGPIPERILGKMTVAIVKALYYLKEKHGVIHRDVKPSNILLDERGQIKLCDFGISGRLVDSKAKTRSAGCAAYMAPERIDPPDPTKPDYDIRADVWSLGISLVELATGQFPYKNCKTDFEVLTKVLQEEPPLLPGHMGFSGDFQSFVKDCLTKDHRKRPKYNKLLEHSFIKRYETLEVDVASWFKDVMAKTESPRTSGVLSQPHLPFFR
Chain of UniProt Q9BRT3 (Q9BRT3 whole entry, looked up): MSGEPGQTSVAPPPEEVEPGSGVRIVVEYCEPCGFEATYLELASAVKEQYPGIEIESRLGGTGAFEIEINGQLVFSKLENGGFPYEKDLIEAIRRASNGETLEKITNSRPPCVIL
Chain of UniProt Q9Y6R4 (Q9Y6R4 whole entry, looked up): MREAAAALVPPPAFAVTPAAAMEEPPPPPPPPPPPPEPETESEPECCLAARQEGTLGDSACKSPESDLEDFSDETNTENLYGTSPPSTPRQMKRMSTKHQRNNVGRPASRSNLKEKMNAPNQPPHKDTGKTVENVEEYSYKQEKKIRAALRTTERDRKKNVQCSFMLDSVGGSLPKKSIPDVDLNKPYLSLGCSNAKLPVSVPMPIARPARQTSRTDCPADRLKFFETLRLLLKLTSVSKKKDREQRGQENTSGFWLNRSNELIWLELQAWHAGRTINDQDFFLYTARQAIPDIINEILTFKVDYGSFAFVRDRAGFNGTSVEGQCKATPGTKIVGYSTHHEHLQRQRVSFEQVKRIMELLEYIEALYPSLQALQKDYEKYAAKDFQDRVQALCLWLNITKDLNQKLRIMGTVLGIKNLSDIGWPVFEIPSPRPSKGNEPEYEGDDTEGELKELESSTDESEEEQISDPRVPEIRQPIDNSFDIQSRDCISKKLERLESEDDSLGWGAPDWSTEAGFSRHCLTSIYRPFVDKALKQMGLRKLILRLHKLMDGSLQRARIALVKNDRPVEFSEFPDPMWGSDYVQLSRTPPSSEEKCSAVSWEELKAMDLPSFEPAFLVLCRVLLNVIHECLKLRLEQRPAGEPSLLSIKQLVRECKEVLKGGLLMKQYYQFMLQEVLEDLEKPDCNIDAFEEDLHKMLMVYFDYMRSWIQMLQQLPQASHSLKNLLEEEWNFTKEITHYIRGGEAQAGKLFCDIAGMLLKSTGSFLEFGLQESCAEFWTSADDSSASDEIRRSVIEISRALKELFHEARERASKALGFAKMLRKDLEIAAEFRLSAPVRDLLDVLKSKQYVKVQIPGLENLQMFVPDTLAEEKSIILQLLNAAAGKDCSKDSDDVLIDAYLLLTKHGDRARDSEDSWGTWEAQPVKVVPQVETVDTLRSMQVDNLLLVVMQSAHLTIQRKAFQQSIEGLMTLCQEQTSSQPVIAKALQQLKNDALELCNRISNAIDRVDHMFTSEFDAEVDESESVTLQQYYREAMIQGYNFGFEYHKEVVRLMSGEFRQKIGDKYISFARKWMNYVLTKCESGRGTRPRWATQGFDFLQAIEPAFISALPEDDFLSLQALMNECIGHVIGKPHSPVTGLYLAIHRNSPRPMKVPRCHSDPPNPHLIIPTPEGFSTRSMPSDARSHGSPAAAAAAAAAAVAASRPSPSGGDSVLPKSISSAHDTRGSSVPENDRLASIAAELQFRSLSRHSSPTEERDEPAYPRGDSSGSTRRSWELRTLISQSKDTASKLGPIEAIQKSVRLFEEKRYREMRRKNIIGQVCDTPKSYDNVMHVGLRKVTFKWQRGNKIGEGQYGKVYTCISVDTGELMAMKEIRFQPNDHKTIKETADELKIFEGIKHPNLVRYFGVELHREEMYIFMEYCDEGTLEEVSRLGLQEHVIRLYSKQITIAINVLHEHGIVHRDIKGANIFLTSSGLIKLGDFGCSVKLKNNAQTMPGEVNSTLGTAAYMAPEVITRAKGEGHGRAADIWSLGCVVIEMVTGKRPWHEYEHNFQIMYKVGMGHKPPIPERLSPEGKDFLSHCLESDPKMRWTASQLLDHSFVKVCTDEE
Chain of UniProt Q16539 (Q16539 whole entry, looked up): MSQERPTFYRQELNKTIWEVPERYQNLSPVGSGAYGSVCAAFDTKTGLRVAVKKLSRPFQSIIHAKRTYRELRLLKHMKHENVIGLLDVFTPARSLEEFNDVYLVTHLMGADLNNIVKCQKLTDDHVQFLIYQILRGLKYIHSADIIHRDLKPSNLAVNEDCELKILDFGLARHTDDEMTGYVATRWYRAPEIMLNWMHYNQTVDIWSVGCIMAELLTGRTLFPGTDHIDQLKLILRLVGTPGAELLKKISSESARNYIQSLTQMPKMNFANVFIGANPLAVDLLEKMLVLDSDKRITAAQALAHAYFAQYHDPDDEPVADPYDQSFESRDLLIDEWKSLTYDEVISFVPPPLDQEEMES

Target	log2 fold change (bafetinib)	log2 fold change [1]	log2 fold change (nilotinib)	log2 fold change [2]	log2 fold change (dasatinib)	log2 fold change [3]	log2 fold change [4]	log2 fold change [5]	log2 fold change (tipifarnib)	log2 fold change (mubritinib)	log2 fold change [6]	log2 fold change [7]	log2 fold change [8]	log2 fold change [9]	log2 fold change (entinostat)	log2 fold change (vorinostat)	log2 fold change (citarinostat)	log2 fold change (silmitasertib)	log2 fold change [10]	log2 fold change [11]
MAP2K7 isoform 4 (UniProt O14733)	-0.086	0	-0.035	0.025	-0.075	-0.039	-0.006	0.02	0.027	-0.018	0.008	-0.051	-0.078	-0.015	0.015	0.084	0.041	-0.019	-0.052	-0.044
LRBA (UniProt P50851)	-0.047	0.053	-0.067	-0.022	-0.061	0.014	0.047	0.002	-0.06	0.024	0.002	-0.058	-0.146	-0.039	0.016	0.049	0.034	0.033	-0.025	-0.026
KRAS isoform 2 (UniProt P01116)	0.008	-0.115	-0.123	0.074	-0.018	-0.041	0.064	-0.08	0.087	0.041	-0.07	0.039	0.091	0.061	-0.015	-0.032	-0.018	0.001	-0.019	-0.032
MAP4K4 isoform 3 (UniProt O95819)	-0.068	0.029	-0.038	-0.094	-0.162	-0.09	-0.024	0.038	-0.027	0.021	-0.199	-0.154	-0.204	-0.013	0.07	0.075	0.044	-0.024		-0.179
MAPK14 (UniProt Q16539)	1.65 (active)	-0.092	1.68 (active)	0.123	1.05 (active)	0.071	0.107	0.014	-0.102	0	-0.019	-0.047	-0.136	-0.033	0.022	0.027	0.051	0.37		0.058
LPIN1 isoform 7 (UniProt Q14693)	-0.076	0.051	-0.038	0.046	-0.016	-0.079	-0.025	-0.058	-0.019	0.095	-0.006	-0.011	-0.039	-0.03	-0.027	0.136	0.001	-0.139	-0.098	-0.048
MIEN1 (UniProt Q9BRT3)	0.023	-0.013	-0.029	-0.037	-0.041	-0.08	0.08	0.139	0.083	0.018	0.045	0.003	-0.013	0.001	0.016	-0.042	-0.007	0.004	-0.131	0.057
MAP3K4 isoform 2 (UniProt Q9Y6R4)	-0.059	-0.095	0.008	0.221 (active)	0.534 (active)	0.027	-0.031	0.021	-0.032	0.016	0.036	-0.025	-0.104	-0.025	-0.027	-0.019	0.006	0	-0.029	-0.075
